The text below walks through data of PubChem BioAssay AID1578 (Sanford-Burnham Center for Chemical Genomics, 2009).

Molecules are shown by their SMILES. The whole screen tested about 290,000 compounds, of which about 3,000 (1%) were called active. The list comes from a sample in which actives are over-represented; it also holds similar structures and randomly drawn compounds. Values without a mark were called inactive. No stated cut-off is given here; in the data, active means inhibition mostly above about 36% (no sharp cut-off); inactive means mostly below about 34%.

This assay is described as follows: inhibition of NOD1-driven NF-kB reporter – cell-based, luminescence, uHTS, primary screen (AID 1578).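 Further: HEK-293T reporter cells stimulated with the NOD1 agonist gamma-tri-DAP.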 As to conditions: NOD1-driven NF-kB luciferase reporter cells, at 4 µM, stronger effect = higher value.
As usually defined, the inhibition is the change of the read-out against control, counted positive when it falls. In the case of `O=C(CCCn1cc([N+](=O)[O-])cn1)Nc1cccnc1`, the inhibition was -11.6%.
Take `COc1cc(/C=N/Nc2ccc(C(=O)O)cc2)ccc1O`: the inhibition is -8.3%.
As to `COc1cccc(NC(=O)N2CCCC(C(=O)NCc3ccc(F)cc3)C2)c1` (configuration not stated), the inhibition was -13.5%.
With `Cc1ccc(C)c(CN2CCC(CNC(=O)Nc3cccc(Cl)c3C)CC2)c1`, the inhibition was 2.1%.
As to `CCn1c2c(c3cc(Br)ccc31)CCC/C2=N\O`, the inhibition is 15.3%.
The value for `O=c1[nH]c(C2CCN(S(=O)(=O)Cc3ccccc3)CC2)nc2c1nnn2Cc1cccc(Cl)c1` was -7.8%; that for `CCc1c(C)c(C#N)c2nc3ccccc3n2c1Cl` was 62.6%.
The value for `CN(CC(=O)Nc1c(Cl)cccc1Cl)C(=O)CCCN1C(=O)c2ccccc2C1=O` was 15.6%.
Consider `COc1ccc2oc(C(=O)NCc3cc(OC)c(OC)cc3OC)c(C)c2c1`, for which the inhibition is 17.1%.
Next, `Cn1c(=O)c(C(=O)Nc2cnccn2)c(O)c2ccccc21`: -52.8%; `CCOc1ccc(OCC)c(N=c2oc3c(C)ncc(CO)c3cc2C(N)=O)c1`: 23.3%; `CC(=O)OCC(=O)Nc1cc(S(=O)(=O)N2CCCCCC2)ccc1Cl`: -22.1%.
Next, `Cc1ccc(S(=O)(=O)Nc2ccccc2C(N)=O)cc1`: -11.8%; `Cc1ccc(NC(=O)/C(C#N)=C/c2ccccc2C(F)(F)F)cc1`: -32.5%; `CC1C(=O)N(Cc2ccc(F)cc2)c2ccccc2N1C(=O)c1c(F)cccc1F` (configuration not stated): 43.5% (active).
The value for `Cc1cccc(C)c1NC(=O)CSc1nnc([C@@H]2CCCN2C(=O)OC(C)(C)C)o1` was -0.7%.
With `O=S(=O)(Nc1nc(-c2ccccc2)cs1)c1cc(Cl)ccc1Cl`, the inhibition is 40.9%.
For `COc1cc(SC)ccc1C(=O)OC1CCOC1=O` (configuration not stated), the inhibition was 7.7%.
As to `Cc1ccc2nc(NC(=O)c3ccccn3)sc2c1`, the inhibition is 109% (active).
`COc1cc(OC)c(OC)cc1/C=C/c1cc(C(F)(F)F)[nH]c(=O)n1`: the inhibition was -1%.
For the compound `COc1ccc(/C=C2\N=C(SC)N(C)C2=O)cc1`, the inhibition was 3.7%.
For `CC(=O)Nc1nc(-c2cccc3ccccc23)cs1`, the inhibition is -32.8%.
On to `Cc1cccc(C)c1Nc1nnc(SCC(=O)Nc2cc(S(=O)(=O)N3CCCCC3)ccc2Cl)s1`, for which the inhibition was 44.5%.
Regarding `COc1cccc(-n2cnc3sc(C)cc3c2=O)c1`, the inhibition was -25.1%.
The value for `N#CCSc1nnc(-c2ccc3c(c2)OCO3)o1` was -37.8%; that for `CC(=O)N1CCn2c3c(c(=O)c4cc(C)ccc42)CCC31` (configuration not stated) was -6.4%.
`COc1ccc(NC(=O)Cc2nnc(SCC(=O)NC3CCCCC3C)n2C)cc1` (configuration not stated): the inhibition is 17.2%.
Regarding `C=CCc1c(OC(C)=O)c2ccccc2n(C)c1=O`, the inhibition was -38%.
For the compound `O=S(=O)(c1cnc(Cl)c(Cl)c1)N1CCN(c2ncccn2)CC1`, the inhibition was -5.2%.
Next, `CCNC(=O)NC(=O)C(C)OC(=O)c1oc2ccc(OC)cc2c1C` (configuration not stated): 25.1%.
As to `COc1ccc(C(=O)C2CCCN(Cc3ccc4nonc4c3)C2)c(OC)c1` (configuration not stated), the inhibition is -21.3%.
Take `O=C(O)c1ccc(N=Cc2c(O)ccc3oc4c(c23)CCCC4)cc1`: the inhibition was 60% (active).
The value for `COc1ccc(OC)c(NC(=O)c2cc(-c3cc(C)ccc3O)n[nH]2)c1` was 3.5%; that for `COc1ccc(OCC(=O)Nc2ccc(S(=O)(=O)N3CCCCCC3)cc2)cc1` was -7.8%; that for `COc1ccccc1N1CCN(C(=O)C(C)N(c2ccc(C)cc2)S(C)(=O)=O)CC1` (configuration not stated) was -7.9%.
Turning to `CC(=O)n1cc(Nc2ccc([N+](=O)[O-])cc2)c2ccccc21`, the inhibition is -18%.
The value for `COc1ccc(C(=O)NNC(=O)Nc2ccc(Cl)cc2)cc1` was 91.6% (active).
Take `Oc1ccc(/C=C/c2ccc3ccccc3n2)cc1`: the inhibition is 50.2% (active).
The value for `COc1cc(C(=O)NCCNC(=O)c2cc(OC)c(C)c(OC)c2)cc(OC)c1C` was -45.1%; that for `Cc1ccc(C2C(/C=C3/SC(=S)NC3=O)=C(c3cccs3)Oc3ccccc32)cc1` (configuration not stated) was 88% (active).
As to `CCOC(=O)CNC(=O)CSc1ncnc2c1cnn2-c1ccccc1`, the inhibition was -10.2%.
For the compound `CCc1ccc(NC(=O)COc2cccc(-n3cnnn3)c2)cc1`, the inhibition was 4.3%.
The value for `O=C(NC1CCCc2c1cnn2-c1ccccc1F)c1ccccn1` (configuration not stated) was 20.6%; that for `COc1ccc(C(=O)N/N=C/c2ccc(OC)c(COc3ccc(F)cc3)c2)cc1` was 56.6% (active).
Turning to `COc1cccc(NC(=O)Nc2nc(SC(C)(C)C)ns2)c1`, the inhibition was 40.2%.
The value for `O=[N+]([O-])c1ccc(N=Nc2c(Cl)cc(O)cc2Cl)cc1` was 16.5%.
Next, `CC(=O)Nc1cccc(CP(=O)(c2ccccc2)c2ccccc2)c1`: -3.5%; `Cc1ccc2nc(-c3ccccc3)cn2c1`: 18%; `Cc1c(C(=O)N2CCOCC2)sc(NC(=O)c2ccc([N+](=O)[O-])cc2)c1C#N`: -2.6%.
Regarding `COc1ccc(CN(C)C(=O)CCl)cc1`, the inhibition is 10%.
For the compound `COc1ccc(-c2cc(C(=O)N/N=C(\C)c3ccco3)c3ccccc3n2)c(OC)c1`, the inhibition is -42.5%.
On to `COc1cc(C(=O)NC2CC(C)(C)NC(C)(C)C2)cc(OC)c1OC`, for which the inhibition was -31.3%.
The value for `OCc1nnn(-c2ccccc2)c1CO` was -4.1%.
As to `CC[n+]1c(/C=C/c2c[nH]c3ccccc23)ccc2cc(C)ccc21`, the inhibition was 79.9% (active).
As for `O=Nc1c(O)n(Cc2ccccc2)c2ccccc12`, the inhibition was 9.5%.
Regarding `Cc1ccc(C(C)C)c(OCCNC(=O)c2cncc(Br)c2)c1`, the inhibition is 16.6%.
In the case of `Cc1ccc(Nc2nc(N)nc(CSc3nccn3C)n2)c(C)c1`, the inhibition was -29.9%.
Regarding `COc1ccc2[nH]c(=O)c(CNc3ccccc3C)cc2c1`, the inhibition is -10.6%.
The value for `CCOc1ccc(/C=C/C(=O)C(C(N)=O)=C2SCCS2)cc1` was 8.8%.
Next, `CCOc1ccc(/C(O)=C2/C(=O)C(=O)N(c3ncccn3)C2c2ccccc2)cc1` (configuration not stated): 91.5% (active).
For `O=C(CCC(=O)NCCCc1ccccc1)NCCCc1ccccc1`, the inhibition is 80.7% (active).
As to `Cc1ccc(-c2nc(CSCC(=O)NC3CCN(Cc4ccccc4)CC3)c(C)o2)cc1`, the inhibition was 16%.
